Experimental findings from PubChem BioAssay (EPA / NIEHS) are described below.

Records with an inconclusive call do not appear. Activity calls are given as the source filed them. How the source made its calls, unless noted: active means hit-call score of the fitted dose curve at least 0.9, where 1 is the maximum; inconclusive means response in the unintended direction; inactive means score below 0.9.

Usually AC50 stands for the midpoint of the concentration-response curve, whichever way the signal moves.

Chain of Ratio of Nucleoli Translocation and Cytoplasm, AR (gene 367) (P10275 whole entry, looked up): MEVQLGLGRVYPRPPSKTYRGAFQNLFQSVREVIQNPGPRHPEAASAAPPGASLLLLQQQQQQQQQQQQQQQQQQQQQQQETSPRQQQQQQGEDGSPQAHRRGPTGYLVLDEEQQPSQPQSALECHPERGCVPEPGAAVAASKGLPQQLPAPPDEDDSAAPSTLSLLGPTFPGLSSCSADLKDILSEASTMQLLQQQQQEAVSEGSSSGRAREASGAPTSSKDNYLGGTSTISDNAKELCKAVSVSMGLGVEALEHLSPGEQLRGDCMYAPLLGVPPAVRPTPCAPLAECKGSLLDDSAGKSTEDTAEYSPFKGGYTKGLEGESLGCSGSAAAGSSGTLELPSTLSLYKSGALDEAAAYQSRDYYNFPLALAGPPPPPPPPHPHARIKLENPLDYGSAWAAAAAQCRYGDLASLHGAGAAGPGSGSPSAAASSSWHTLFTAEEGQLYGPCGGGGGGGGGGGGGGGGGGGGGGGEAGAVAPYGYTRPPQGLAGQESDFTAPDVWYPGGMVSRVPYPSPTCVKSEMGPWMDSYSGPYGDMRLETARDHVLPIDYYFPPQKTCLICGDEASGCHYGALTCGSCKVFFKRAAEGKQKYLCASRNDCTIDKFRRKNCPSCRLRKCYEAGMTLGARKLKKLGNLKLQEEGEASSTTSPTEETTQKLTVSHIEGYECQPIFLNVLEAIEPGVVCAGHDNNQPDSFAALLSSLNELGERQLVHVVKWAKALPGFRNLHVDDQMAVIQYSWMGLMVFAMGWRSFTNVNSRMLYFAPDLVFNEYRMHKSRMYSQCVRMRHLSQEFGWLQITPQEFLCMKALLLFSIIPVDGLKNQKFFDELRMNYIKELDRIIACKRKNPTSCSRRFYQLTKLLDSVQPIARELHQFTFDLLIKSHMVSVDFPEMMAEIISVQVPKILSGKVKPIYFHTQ

One assay deals with Nucleoli Translocation, AR (gene 367) (UniProt P10275). Nature of the assay: UPITT_HCI_U2OS_AR_TIF2_Nucleoli_Agonist: University of Pittsburgh U2OS Androgen Receptor-Transcriptional Intermediary Factor 2 (AR-TIF2) Agonism High Content Imaging Assay for Nucleoli Translocation (AID 2283998).
Chain of Nucleoli Translocation, AR (gene 367) (P10275 whole entry, looked up): as above
Conditions: not given
In a few lines: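 High-content images quantify nucleolar accumulation of RFP-fused AR in cells also expressing GFP-TIF2; the endpoint is fitted as signal gain versus DMSO controls across final concentrations of 0.195 to 50 uM.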
As for `COc1cc(C(=O)NC2CCN(C)CC2)ccc1Nc1ncc2c(n1)N(C1CCCC1)CC(F)(F)C(=O)N2C`, the AC50 is 46.5 µM (active).
For the molecule `CCCCOC(=O)c1ccc(O)cc1`, the call was inactive.
For `Cc1c2ccccc2c(C)c2c1ccc1ccccc12`, the result was inactive.
The same measure, in the same setting: the result for `COCC(C)OCC(C)OCC(C)O` (stereo not drawn) reads “inactive”.
Still for that read-out and setting: the result for `O=C(O)Cn1c(=O)n(Cc2ccc(Br)cc2F)c(=O)c2ccc(Cl)cc21` reads “inactive”.
In the case of `Oc1ccc2ccccc2c1`, the molecule was called inactive.
Turning to `NCc1cccc(C2CCN(C(=O)c3ccc(C#Cc4ccccc4F)o3)CC2)c1`, the result was inactive.
Still for that read-out and setting: with `O=c1c(-c2ccc(O)cc2)coc2cc(O)cc(O)c12` the entry was “inactive”; with `OCCO`, “inactive”.
As to `CN(C)c1ccc(C(=C2C=CC(=[N+](C)C)C=C2)c2ccc(N(C)C)cc2)cc1`, the AC50 is 14.6 µM (active).
Turning to `CCN(Cc1cccnc1)C(=O)c1cccc(Cl)c1[C@]1(C)C(=O)N(Cc2ccc(OC)cc2OC)c2ccc(Cl)cc21`, the molecule was classed as inactive.
Consider `Cc1cc(F)ccc1-c1cc(N2CC[C@@H](O)[C@H]2CO)ncc1N(C)C(=O)C(C)(C)c1cc(C(F)(F)F)cc(C(F)(F)F)c1`, for which the AC50 is 40.8 µM (active).
For `Cc1ccc(C(C)C)cc1`, the call was inactive.
The same measure, in the same setting: with `CCCC(=O)OCCC(C)C` the entry was “inactive”; with `Cc1occc1C(=O)Nc1ccc(C(=O)N2CCC(F)(F)/C(=C\C(=O)N3CCC(N4CCCCC4)CC3)c3ccccc32)cc1`, “inactive”.
`NC(=O)c1nc(-c2cccc(-c3cc(F)ccc3OCC(F)(F)C(F)(F)F)c2)n[nH]1`: the AC50 is 13.2 µM (active).

The next assay concerns the target Ratio of Nucleoli Translocation and Cytoplasm, AR (gene 367) (UniProt P10275). Nature of the assay: UPITT_HCI_U2OS_AR_TIF2_Nucleoli_Cytoplasm_Ratio_Antagonist: University of Pittsburgh U2OS Androgen Receptor-Transcriptional Intermediary Factor 2 (AR-TIF2) Antagonism High Content Imaging Assay for Ratio of Nucleoli Translocation and Cytoplasm (AID 2283999).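 Further: antagonists lower the DHT-driven ratio of nucleolar to cytoplasmic red signal.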
Conditions: not given
In a few lines: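 High-content imaging of red fluorescence ratio, nucleoli versus cytoplasm, in U2OS expressing AR-RFP and TIF2-GFP, fitted relative to DHT. Compounds tested once at 20 uM final, then 0.195 to 50 uM final in serial dilution.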
As to `O=C(Nc1ccc(Cl)cc1)Nc1ccc(Cl)c(Cl)c1`, the result was inactive.
Same read-out and setting: the result for `COc1cc(C(=O)NC2CCN(C)CC2)ccc1Nc1ncc2c(n1)N(C1CCCC1)CC(F)(F)C(=O)N2C` reads “inactive”.
Consider `CCCCOC(=O)c1ccc(O)cc1`, for which the result was inactive.
Still for that read-out and setting: the result for `Cc1c2ccccc2c(C)c2c1ccc1ccccc12` reads “inactive”; that for `COCC(C)OCC(C)OCC(C)O` (stereo not drawn), “inactive”.
Still for that read-out and setting: with `O=C(O)Cn1c(=O)n(Cc2ccc(Br)cc2F)c(=O)c2ccc(Cl)cc21` the entry was “inactive”; with `Oc1ccc2ccccc2c1`, “inactive”.
With `NCc1cccc(C2CCN(C(=O)c3ccc(C#Cc4ccccc4F)o3)CC2)c1`, the AC50 was 27.2 µM (active).
Consider `O=c1c(-c2ccc(O)cc2)coc2cc(O)cc(O)c12`, for which the outcome was inactive.
For the molecule `CN(C[C@@H](CC[N+]12CCC(C3CCCCC3)(CC1)CC2)c1ccc(Cl)c(Cl)c1)C(=O)c1cc(C(F)(F)F)cc(C(F)(F)F)c1`, the AC50 was 29.6 µM (active).
For the molecule `OCCO`, the outcome was inactive.
Turning to `CN(C)c1ccc(C(=C2C=CC(=[N+](C)C)C=C2)c2ccc(N(C)C)cc2)cc1`, the AC50 was 2.66 µM (active).
`CCN(Cc1cccnc1)C(=O)c1cccc(Cl)c1[C@]1(C)C(=O)N(Cc2ccc(OC)cc2OC)c2ccc(Cl)cc21`: the result was inactive.
On the same count and under the same terms, with `CCCCCCCCCC(=O)O` the entry was “inactive”.
For the molecule `Cc1ccc(C(C)C)cc1`, the outcome was inactive.
Turning to `CCCC(=O)OCCC(C)C`, the result was inactive.
The same measure, in the same setting: the result for `NC(=O)c1nc(-c2cccc(-c3cc(F)ccc3OCC(F)(F)C(F)(F)F)c2)n[nH]1` reads “inactive”.

The next assay shares this target. Nature of the assay: UPITT_HCI_U2OS_AR_TIF2_Nucleoli_Cytoplasm_Ratio_Agonist: University of Pittsburgh U2OS Androgen Receptor-Transcriptional Intermediary Factor 2 (AR-TIF2) Agonism High Content Imaging Assay for Ratio of Nucleoli Translocation and Cytoplasm (AID 2284000).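 Further: hits raise the red nucleolar to cytoplasm ratio above vehicle.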
Conditions: not given
Put shortly:
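Compounds tested at 20 uM final in primary screen (0.2% DMSO) and 0.195-50 uM final in dose-response (0.5% DMSO). Imaging of human U2OS cells bearing RFP-AR and GFP-TIF2; endpoint is nucleoli/cytoplasm red signal ratio, positive direction relative to DMSO.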
In the case of `O=C(Nc1ccc(Cl)cc1)Nc1ccc(Cl)c(Cl)c1`, the result was inactive.
On to `COc1cc(C(=O)NC2CCN(C)CC2)ccc1Nc1ncc2c(n1)N(C1CCCC1)CC(F)(F)C(=O)N2C`, for which the result was inactive.
For the molecule `CCCCOC(=O)c1ccc(O)cc1`, the result was inactive.
As for `Cc1c2ccccc2c(C)c2c1ccc1ccccc12`, the outcome was inactive.
Still for that read-out and setting: the result for `COCC(C)OCC(C)OCC(C)O` (stereo not drawn) reads “inactive”.
In the case of `O=C(O)Cn1c(=O)n(Cc2ccc(Br)cc2F)c(=O)c2ccc(Cl)cc21`, the outcome was inactive.
Take `Oc1ccc2ccccc2c1`: the outcome was inactive.
With `NCc1cccc(C2CCN(C(=O)c3ccc(C#Cc4ccccc4F)o3)CC2)c1`, the AC50 was 50 µM (active).
Consider `O=C(O)c1ccccc1C(=O)OCc1ccccc1`, for which the result was inactive.
Same read-out and setting: with `O=c1c(-c2ccc(O)cc2)coc2cc(O)cc(O)c12` the entry was “inactive”.
As for `CN(C[C@@H](CC[N+]12CCC(C3CCCCC3)(CC1)CC2)c1ccc(Cl)c(Cl)c1)C(=O)c1cc(C(F)(F)F)cc(C(F)(F)F)c1`, the concentration at half-maximal activity (AC50) is 50 µM (active).
Take `OCCO`: the outcome was inactive.
As for `CN(C)c1ccc(C(=C2C=CC(=[N+](C)C)C=C2)c2ccc(N(C)C)cc2)cc1`, the outcome was inactive.
Still for that read-out and setting: the result for `CCN(Cc1cccnc1)C(=O)c1cccc(Cl)c1[C@]1(C)C(=O)N(Cc2ccc(OC)cc2OC)c2ccc(Cl)cc21` reads “inactive”.
On to `Cc1cc(F)ccc1-c1cc(N2CC[C@@H](O)[C@H]2CO)ncc1N(C)C(=O)C(C)(C)c1cc(C(F)(F)F)cc(C(F)(F)F)c1`, for which the AC50 was 60.4 µM (active).
For `CCCCCCCCCC(=O)O`, the result was inactive.
For the molecule `Cc1ccc(C(C)C)cc1`, the outcome was inactive.
The same measure, in the same setting: with `CCCC(=O)OCCC(C)C` the entry was “inactive”.
Regarding `Cc1occc1C(=O)Nc1ccc(C(=O)N2CCC(F)(F)/C(=C\C(=O)N3CCC(N4CCCCC4)CC3)c3ccccc32)cc1`, the outcome was inactive.
On the same count and under the same terms, with `CCCCCCCCN(C)CCCCCCCC` the entry was “inactive”.
For `NC(=O)c1nc(-c2cccc(-c3cc(F)ccc3OCC(F)(F)C(F)(F)F)c2)n[nH]1`, the concentration at half-maximal activity (AC50) is 12.7 µM (active).

System in the next assay: not listed separately
Briefly: CCTE_Simmons_MITO_basal_resp_rate: CCTE's HepG2 Seahorse XF Respirometric Screening Assay at Basal Respiratory State, Simmons Lab (AID 2284001; active means hit-call score of the fitted dose curve at least 0.9, where 1 is the maximum; inactive means score below 0.9). Conditions: actives raise or lower the signal. Put shortly:
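Basal-phase OCR in HepG2 cells, read at 6-min intervals across a 72-min run, with test compound injected at 125 nM–100 uM final (7 points). Fitted both directions against DMSO; three biological replicates per concentration.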
As for `O=C(O)Cc1cc(I)c(Oc2ccc(O)c(I)c2)c(I)c1`, the AC50 is 27 µM (active).
Same read-out and setting: with `CCCCOC(=O)c1ccc(O)cc1` the figure was 23.7 µM (active).
For the molecule `Cc1c2ccccc2c(C)c2c1ccc1ccccc12`, the AC50 is 17.1 µM (active).
Still for that read-out and setting: the result for `CC(C)(C)c1csc(-c2cc3cc(OCc4ccccc4CC(=O)O)ccc3o2)n1` reads 4.24 µM (active).
The same measure, in the same setting: the result for `CC1(C)NC(=O)N(c2ccc([N+](=O)[O-])c(C(F)(F)F)c2)C1=O` reads 37.2 µM (active).
For `NCc1cccc(C2CCN(C(=O)c3ccc(C#Cc4ccccc4F)o3)CC2)c1`, the AC50 is 37.2 µM (active).
For `OC12N=C(c3ccccc3)SC1Cc1cc(Cl)ccc12` (stereo not drawn), the outcome was inactive.
For `O=C1CCC(C2CCCCC2)CC1`, the molecule was called inactive.
With `CCCCCCCCCCCO`, the AC50 was 80.1 µM (active).
Regarding `CC(=O)N1CCN(c2ccc(OC[C@H]3CO[C@](Cn4ccnc4)(c4ccc(Cl)cc4Cl)O3)cc2)CC1`, the AC50 is 8.55 µM (active).
On the same count and under the same terms, with `CC(C)(c1cc(Br)c(O)c(Br)c1)c1cc(Br)c(O)c(Br)c1` the figure was 4.5 µM (active); with `CN(C)c1ccc(C(=C2C=CC(=[N+](C)C)C=C2)c2ccc(N(C)C)cc2)cc1`, 50 µM (active).
As for `Cc1cc2c(cc1C(F)(F)F)N(C(=O)Nc1ccc(Oc3cccnc3C)nc1)CC2`, the molecule was classed as inactive.
`CCN(Cc1cccnc1)C(=O)c1cccc(Cl)c1[C@]1(C)C(=O)N(Cc2ccc(OC)cc2OC)c2ccc(Cl)cc21`: the AC50 is 2.36 µM (active).
Still for that read-out and setting: with `Cc1cc(F)ccc1-c1cc(N2CC[C@@H](O)[C@H]2CO)ncc1N(C)C(=O)C(C)(C)c1cc(C(F)(F)F)cc(C(F)(F)F)c1` the figure was 40.8 µM (active); with `CN1C(=O)N(c2ccccc2Br)Cc2cnc(Nc3ccc4c(c3)OCC(CO)O4)nc21` (stereo not drawn), 35.1 µM (active).
`CCCCCCCCCC(=O)O`: the AC50 was 23.2 µM (active).
`CN(C)C(=O)C1(N2CCCCC2)CCN(CC[C@@]2(c3ccc(Cl)c(Cl)c3)CN(C(=O)c3ccccc3)CCO2)CC1`: the result was inactive.
Still for that read-out and setting: with `CC(C)(O)c1ccc(CNC(=O)c2cccnc2Oc2ccc3nonc3c2)cc1` the entry was “inactive”.
With `O=C1c2ccccc2C(=O)N1CCc1noc(-c2ccc(CN3CCCCCC3)s2)n1`, the AC50 was 57.5 µM (active).
On the same count and under the same terms, the result for `C[C@]12CC[C@@H]3c4ccc(O)cc4CC[C@H]3[C@@H]1CC[C@H]2O` reads 36.1 µM (active).
As to `CC/C(=C(/CC)c1ccc(O)cc1)c1ccc(O)cc1`, the AC50 was 8.17 µM (active).
The same measure, in the same setting: the result for `CCCCCCCCOC(=O)c1cc(O)c(O)c(O)c1` reads 13.6 µM (active); that for `NC(=O)c1nc(-c2cccc(-c3cc(F)ccc3OCC(F)(F)C(F)(F)F)c2)n[nH]1`, 6.26 µM (active).
